Where a name gives a salt, the structure may show the parent alone. A number with no mark means an inactive call.
How the values were obtained:
Conditions in all cases: 20 µM
[1] = tested on: Salmonella enterica typhimurium; assay: growth AUC normalised to DMSO control (fraction of control); higher = less growth inhibition, active = hit call of the paper
Summary of the method: (§1)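 For the AUC endpoint, growth curves were integrated by the trapezoidal rule up to the exponential-to-stationary transition and normalised to DMSO controls on the same plate. The curves came from OD578 readings taken hourly for 24 h, in three biological replicates. Pathogens had been passaged anaerobically twice and inoculated at an OD578 of 0.01 into pre-reduced mGAM plates carrying 20 μM compound and 1% DMSO, sealed with breathable membranes. Medium for Haemophilus parainfluenzae also contained hemin and NAD.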

Shigella flexneri = assay: as above
Summary of the method: as §1

Vibrio cholerae = assay: as above
Summary of the method: as §1

[2] = tested on: Yersinia pseudotuberculosis; assay: as above
Summary of the method: as §1

P. vulgatus RND KO = assay: growth AUC normalised to DMSO control (median) (fraction of control); higher = less growth inhibition, active = hit call of the paper
Summary of the method: (§2)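 Strains were passaged twice overnight without oxygen, then grown in mGAM in 96-well plates with each approved-drug library compound at 20 μM and 1% DMSO, starting at OD578 0.01. OD578 was read hourly for 24 h inside an anaerobic incubator. Curves were truncated at entry into stationary phase, and the trapezoidal-rule area under the curve was normalised to same-plate vehicle wells. The value is the median across three biological replicates.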

P. vulgatus WT = assay: as above
Summary of the method: as §2

[3] = tested on: S. enterica typhimurium WT; assay: as above
Summary of the method: as §2

[4] = tested on: S. enterica typhimurium tolC KO; assay: as above
Summary of the method: as §2
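For growth AUC normalised to DMSO control (median) in this document: active when median AUC fell below 0.1.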

Structure (SMILES)	growth AUC normalised to DMSO control [1]	growth AUC normalised to DMSO control (Shigella flexneri)	growth AUC normalised to DMSO control (Vibrio cholerae)	growth AUC normalised to DMSO control [2]	growth AUC normalised to DMSO control (P. vulgatus RND KO)	growth AUC normalised to DMSO control (P. vulgatus WT)	growth AUC normalised to DMSO control [3]	growth AUC normalised to DMSO control [4]
CCc1c(C)[nH]c2c1C(=O)C(CN1CCOCC1)CC2 (configuration not stated) [Molindone hydrochloride]	1	1.02	1.04	1.01	1.03	1.05	1.02	1.01
CC(=O)/N=c1/sc(S(N)(=O)=O)nn1C [Methazolamide]	0.99	1.04	1.05	0.979	1.07	1.06	1.01	1.02
O=C1c2c(O)cccc2Cc2cccc(O)c21 [Anthralin]	1.02	0.987	1.03	1.02	0.861	0.834	0.989	0.985
CN[C@@H]1[C@H](O)[C@H](NC)[C@H]2O[C@@]3(O)C(=O)C[C@@H](C)O[C@H]3O[C@@H]2[C@H]1O [Spectinomycin dihydrochloride]	0.896 (active)	1.01	1.02	0.933 (active)	1.01	1	0.961	0.871
COc1cc2nc(N(C)CCCNC(=O)C3CCCO3)nc(N)c2cc1OC (configuration not stated) [Alfuzosin hydrochloride]	1.01	1.03	1.06	0.978	1.02	1.08	1.01	1.01
CC(=O)OCC(=O)[C@@]1(O)[C@H](C)C[C@H]2[C@@H]3CCC4=CC(=O)C=C[C@]4(C)[C@@]3(F)[C@@H](O)C[C@@]21C [Dexamethasone acetate]	1	1	1	0.999	0.993	1.02	1.01	0.998
CN1CCN2c3ccccc3Cc3ccccc3C2C1 (configuration not stated) [Mianserine hydrochloride]	0.986	0.986	0.868 (active)	0.956	1.03	1.03	0.994	1
CCOc1ccccc1OC(c1ccccc1)C1CNCCO1 (configuration not stated) [Reboxetine mesylate]	0.991	0.986	1.01	0.995	1.01	1.01	1	0.988
Cc1c(-c2ccccc2)oc2c(C(=O)OCCN3CCCCC3)cccc2c1=O [Flavoxate hydrochloride]	1	1.02	1.01	0.984	1.06	1.1	1.02	0.952
CCOC(=O)[C@H](CCc1ccccc1)N[C@H]1CCc2ccccc2N(CC(=O)O)C1=O [Benazepril hydrochloride]	0.981	0.996	1.01	0.975	1	1	1	1
C[C@H]1C[C@@H]2[C@H]([C@@H](O)C[C@@]3(C)[C@H]2CC[C@]3(O)C(=O)CO)[C@@]2(C)C=CC(=O)C=C12 [Methylprednisolone, 6-alpha]	0.997	0.998	0.997	0.993	0.96	0.982	1	1
Cc1cc(CC(=O)O)n(C)c1C(=O)c1ccc(Cl)cc1 [Zomepirac sodium salt]	0.997	1	0.995	1	0.992	1.01	0.991	1.02
CC(C)(C)NC(=O)[C@H]1CC[C@H]2[C@@H]3CC[C@H]4NC(=O)C=C[C@]4(C)[C@H]3CC[C@]12C [Finasteride]	1.02	1.02	1.03	1.01	1.02	1.04	1.01	0.895
COc1ccc(C(=O)NCc2ccc(OCCN(C)C)cc2)cc1OC [Itopride]	0.996	1.05	1.07	1.03	1.02	1.06	1.02	1
NS(=O)(=O)c1cc(C(=O)O)c(NCc2ccco2)cc1Cl [Furosemide]	0.996	1.01	1.01	1.01	1.05	1.06	1.02	1.02
CN[C@H]1CC[C@@H](c2ccc(Cl)c(Cl)c2)c2ccccc21 [Sertraline]	0.992	0.978	0.928	1.01	0.998	1.02	0.999	0.945
CC(C(=O)O)c1cccc(Oc2ccccc2)c1 (configuration not stated) [Fenoprofen calcium salt dihydrate]	0.995	0.924	0.945	0.987	0.99	0.983	1	0.995
CO[C@H]1C[C@H](O[C@H]2[C@H](C)[C@@H](O[C@@H]3O[C@H](C)C[C@H](N(C)C)[C@H]3OC(C)=O)[C@@H](C)C[C@@]3(CO3)C(=O)[C@H](C)[C@@H](OC(C)=O)[C@@H](C)[C@@H](C)OC(=O)[C@@H]2C)O[C@@H](C)[C@@H]1OC(C)=O [Troleandomycin]	0.998	1.01	0.882	0.999	0.0116 (active)	0.00916 (active)	0.988	0.207
O=C(CCCCC(=O)Nc1c(I)cc(I)c(C(=O)O)c1I)Nc1c(I)cc(I)c(C(=O)O)c1I [Iodipamide]	0.986	0.998	0.995	1	1.01	1	0.999	1.01
CC(=O)Oc1cc(C(C)C)c(OCCN(C)C)cc1C [Moxisylyte hydrochoride]	0.992	0.992	0.991	0.99	0.999	1	1.01	1
C=CCOc1ccccc1OCC(O)CNC(C)C (configuration not stated) [Oxprenolol hydrochloride]	0.993	1.02	1.03	1	0.998	1	0.997	0.994
CCCN(CCC)S(=O)(=O)c1ccc(C(=O)O)cc1 [Probenecid]	1.02	1.03	1.02	1.02	1	1.02	1.02	0.895
CC(=O)N(O)CCCCCNC(=O)CCC(=O)N(O)CCCCCNC(=O)CCC(=O)N(O)CCCCCN [Deferoxamine mesylate]	1.03	1.03	1.03	1	1.04	1.07	0.998	1
CNC1(C)C2CCC(C2)C1(C)C (configuration not stated) [Mecamylamine hydrochloride]	1.02	1	0.976	1.02	1.09	1.09	1.02	1.02
COc1ccc(NS(=O)(=O)c2ccc(N)cc2)nn1 [Sulfamethoxypyridazine]	1.02	1.04	1.03	0.996	1.02	1.04	1.01	0.986
Nc1ccn([C@@H]2CS[C@H](CO)O2)c(=O)n1 [Lamivudine]	0.98	0.986	0.995	1.01	1	1.02	1	0.992
CC(C(=O)O)c1ccc(N2Cc3ccccc3C2=O)cc1 (configuration not stated) [Indoprofen]	0.992	1.01	1.03	1.01	0.975	0.971	0.993	0.997
COc1ccc(CC2c3cc(OC)c(OC)cc3CC[N+]2(C)CCC(=O)OCCCCCOC(=O)CC[N+]2(C)CCc3cc(OC)c(OC)cc3C2Cc2ccc(OC)c(OC)c2)cc1OC (configuration not stated) [Atracurium besylate]	1	1.05	1.01	1	1.04	1.04	0.983	1.01
COc1ccc2c(c1)N(C[C@H](C)CN(C)C)c1ccccc1S2 [Methotrimeprazine maleate salt]	1.01	1.03	1	0.99	1.04	1.02	0.995	0.954
